Inconclusive results are not listed. Where a call stands in place of a potency, no number is given. The source made the active and inactive calls. The call rests on the fitted dose curve; in most records, active means well fitted antagonist curve with a large enough effect in the main read-out, with a control signal flat; inconclusive means small, poorly fitted or top-dose-only effect; inactive means no such curve, though single readings can be large or run the other way.
molecular target: Neuropeptide S receptor (Homo sapiens) (UniProt Q6W5P4); experiment: Confirmation Concentration-Response Assay for Antagonists of the Neuropeptide S Receptor: Calcium Signal Transduction, SAR for Probe; details: CHO-NPSR cells, NPS-induced calcium fluorescence, FDSS; series mostly up to 19.3 µM
Sequence (Q6W5P4 whole entry, looked up): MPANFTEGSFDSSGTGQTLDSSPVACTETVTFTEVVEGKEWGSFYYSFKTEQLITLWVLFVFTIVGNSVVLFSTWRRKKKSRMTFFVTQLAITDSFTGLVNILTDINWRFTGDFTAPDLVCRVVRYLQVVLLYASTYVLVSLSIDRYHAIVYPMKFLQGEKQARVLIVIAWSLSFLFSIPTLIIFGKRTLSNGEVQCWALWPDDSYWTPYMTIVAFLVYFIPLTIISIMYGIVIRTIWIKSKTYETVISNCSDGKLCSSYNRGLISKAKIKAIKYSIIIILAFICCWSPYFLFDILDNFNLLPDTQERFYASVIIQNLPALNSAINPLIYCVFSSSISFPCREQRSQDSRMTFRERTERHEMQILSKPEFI
How it was run: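 Calcium flux was measured by kinetic fluorescence in dye-loaded CHO-NPSR cells, first after compound addition (210 s), then after NPS challenge (60 nM in stimulation reagent, 140 s). Hill-equation fitting gave AC50.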

Row | Structure (SMILES) | Potency
1 | Cc1c(P(=S)(c2ccccc2)c2ccccc2)c2ccccc2n1CCc1ccccc1 | inactive
2 | CCCCOc1ccc(OCCCN2CCOCC2)cc1 | inactive
3 | C(=N\Nc1nc(-c2ccccn2)nc2ccccc12)/c1ccccc1 | inactive
4 | Cc1ccc(NC(=S)NNC(C)(C)C)cc1 | inactive
5 | Cc1c(P(=S)(c2ccccc2)c2ccccc2)c2ccccc2n1C/C=C/c1ccccc1 | inactive
6 | COc1ccc(-n2cnc3c(c2=N)C(c2cccc(OC)c2)c2c(ccc4ccccc24)O3)cc1 (stereo not given) | 4.38 µM (active)
7 | O=C(/C=C/c1ccco1)NC(=S)Nc1nc(-c2ccc3ccccc3c2)cs1 | inactive
8 | COc1cccc(C2c3c(ncn(-c4ccccc4-c4ccccc4)c3=N)Oc3ccc4ccccc4c32)c1 (stereo not given) | inactive
9 | Cc1c(P(=S)(c2ccccc2)c2ccccc2)[n+]2ccccc2n1CC(=O)c1ccccc1 | 2.76 µM (active)
10 | COc1cccc(C2c3c(ncn(-c4ccccc4C(C)(C)C)c3=N)Oc3ccc4ccccc4c32)c1 (stereo not given) | 4.38 µM (active)
11 | COc1ccc(C2c3c(n(CCc4ccccc4)cnc3=N)Oc3ccc4ccccc4c32)cc1OC (stereo not given) | inactive
12 | Cc1ccc(S(=O)(=O)Nc2cccc3ncccc23)s1 | 3.16 µM (active)
13 | COc1cccc(C2c3c(ncn(-c4ccc(C(C)(C)C)cc4)c3=N)Oc3ccc4ccccc4c32)c1 (stereo not given) | 5.52 µM (active)
14 | CCC(C)n1c(=O)c(C(=O)Nc2ccccc2S(N)(=O)=O)c(O)c2ccccc21 (stereo not given) | inactive
15 | Oc1ccc(N=Nc2nccs2)c(O)c1 | inactive
16 | COc1cccc(C2c3c(ncn(-c4cccc(Cl)c4)c3=N)Oc3ccc4ccccc4c32)c1 (stereo not given) | 8.74 µM (active)
17 | COc1cccc(C2c3c(ncn(-c4cccc(OC)c4)c3=N)Oc3ccc4ccccc4c32)c1 (stereo not given) | 5.52 µM (active)
18 | COc1cccc(C2c3c(ncn(-c4ccccc4SC)c3=N)Oc3ccc4ccccc4c32)c1 (stereo not given) | 0.438 µM (active)
19 | Cc1cc(C)n(-c2nc(NC(C)C)nc(NC(C)C)n2)n1 | inactive
20 | S=C(Nc1ccccc1)Nc1nccs1 | inactive
21 | Cc1c(P(=S)(c2ccccc2)c2ccccc2)c2ccccc2n1C(=O)Cc1ccccc1 | inactive
22 | NC(=O)OCC(COC(N)=O)c1ccccc1 | inactive
23 | COc1cccc(C2c3c(ncn(-c4ccccc4Cl)c3=N)Oc3ccc4ccccc4c32)c1 (stereo not given) | 5.52 µM (active)
24 | NC(=S)N/N=C/c1ncc(C(F)(F)F)cc1Cl | inactive
25 | COc1cccc(C2c3c(ncn(-c4cccc(Br)c4)c3=N)Oc3ccc4ccccc4c32)c1 (stereo not given) | 4.38 µM (active)
26 | CC(=O)c1sc(N/N=C\c2ccccc2O)nc1C | 1.12 µM (active)
27 | Cc1c(C(O)(c2ccccc2)c2ccccc2)[n+]2ccccc2n1C | inactive
28 | Cc1c(P(=S)(c2ccccc2)c2ccccc2)c2ccccc2n1CCCc1ccccc1 | inactive
29 | COc1ccc(C2c3c(N)nc(CCc4ccccc4)nc3Oc3ccc4ccccc4c32)cc1OC (stereo not given) | inactive
30 | Cc1cc2nc3ccc(=[N+](C)C)cc-3sc2cc1N | inactive
